The results in this text go back to ChEMBL document CHEMBL3433997, “St. Jude Leishmania screening dataset” (2016).

What all share (assay type): functional
Test [1] has as its target Solute carrier family 2, facilitated glucose transporter member 1 (Homo sapiens) (UniProt P11166). Kind of test: ST_JUDE_LEISH: Cytotoxicity at 2uM final concentration against transgenic Leishmania Mexicana promastigotes LmGLUT1 that are glucose transport deficient and complemented with the human glucose transporter GLUT1. Activity is measured by DNA content using SYBR green in vitro.

The target in test [2] is Hexose transporter 1 (Plasmodium falciparum) (UniProt O97467). Kind of test: ST_JUDE_LEISH: Cytotoxicity at 2uM final concentration against transgenic Leishmania Mexicana promastigotes LmPfHT that are glucose transport deficient and complemented with the Plasmodium falciparum hexose transporter. Activity is measured by DNA content using SYBR green in vitro.
Test [3] addresses Glucose transporter (Leishmania mexicana) (UniProt O61059). The test is described as follows: ST_JUDE_LEISH: Cytotoxicity at 2uM final concentration against transgenic Leishmania Mexicana promastigotes LmGT2 that are glucose transport deficient and complemented with the L. Mexicana glucose transporter 2. Activity is measured by DNA content using SYBR green in vitro.

Chain of Solute carrier family 2, facilitated glucose transporter member 1 (Homo sapiens) (P11166 whole entry): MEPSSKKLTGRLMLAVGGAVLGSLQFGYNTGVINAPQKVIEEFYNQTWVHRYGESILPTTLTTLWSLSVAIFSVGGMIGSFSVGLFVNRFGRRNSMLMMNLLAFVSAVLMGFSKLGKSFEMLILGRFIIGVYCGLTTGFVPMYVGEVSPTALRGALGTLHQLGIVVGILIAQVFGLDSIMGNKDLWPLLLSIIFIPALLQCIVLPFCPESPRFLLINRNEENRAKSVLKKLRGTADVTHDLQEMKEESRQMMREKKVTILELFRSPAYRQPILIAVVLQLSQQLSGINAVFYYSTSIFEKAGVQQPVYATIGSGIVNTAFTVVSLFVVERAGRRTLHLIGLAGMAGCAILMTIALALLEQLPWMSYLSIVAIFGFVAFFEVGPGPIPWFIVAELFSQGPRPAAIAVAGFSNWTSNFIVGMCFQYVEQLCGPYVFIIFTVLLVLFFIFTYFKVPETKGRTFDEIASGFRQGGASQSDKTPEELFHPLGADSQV

Turning to `CN1CCN(C(=O)CN2CCC3(CCC2=O)NC(=O)c2ccccc2O3)CC1` (centres undefined), the inhibition in test [1] was 3.76%; in test [2], 5.1%; in test [3] it was 3.13%.
Taken in the same sequence, the figures for `COc1ccc2ncc(C#N)c(CCN3CCC(NCc4ccc5c(n4)NC(=O)CS5)CC3)c2n1` were 3.43%, 6.45% and 0.77%.
Taken in the same sequence, the figures for `CCNc1cc(C(=O)N[C@@H](Cc2cccc(F)c2)[C@H](O)CNC(C)CCCC(C)C)cc(N2CCCCS2(=O)=O)c1` (some centres undefined) were 1.15%, 2.92% and 1.42%.
As for `Cc1noc(C)c1CN1CCCN(c2ccc3c(c2)CCN(Cc2ccc(-c4ncc[nH]4)cc2)CC3)CC1`, the values for the inhibition in test [1], in test [2] and in test [3] were 1.29%, 3.6% and 1.65%, respectively.
The matching figures for `COc1ccc2[nH]ccc(=NN=Cc3ccccc3)c2c1`: 13.5%, 9.86% and 5.06%.
The matching figures for `COc1ccc(NC(=O)Nc2ccc(-c3ccccc3)cc2)cc1Cn1nc(Cl)c(N2CCCNCC2)cc1=O`: 0.73%, 0.83% and 0.02%.
Taken in the same sequence, the figures for `COc1cccc2c(NCc3ccccc3)nc(NCCCN3CCCCC3C)nc12` (centres undefined) were 67.7%, 50.8% and 13.1%.
For `Cc1cccc2nc(-c3ccc(-c4cccc(NC(=O)c5cccc(C(N)=O)c5)c4)cc3)[nH]c12`, the inhibition in test [1] stood at 3.55%; in test [2], 3.07%; in test [3], 2.8%.
Taken in the same sequence, the figures for `Cc1nc(C)c(CC(=O)Nc2ccc(-c3ccc(-c4nc5cc(C(F)(F)F)ccc5[nH]4)s3)cc2)s1` were 2.35%, 2.1% and -0.02%.
Turning to `Cc1cccc2nc(-c3cccc(-c4cccc(CN5CCN(c6ccc(C#N)cn6)CC5)c4)c3)[nH]c12`, the inhibition in test [1] stood at 11.6%; in test [2] it was 10.3%; in test [3] it was 9.4%.
The matching figures for `CC(C)COc1ccc(Cl)cc1Cc1ccc(-c2nc3cnc4ccccc4c3[nH]2)o1`: 3.89%, 2.77% and 2%.
Taken in the same sequence, the figures for `COc1cc(Cc2cnc(N)nc2N)c2c(c1OC)OC(C)C=C2` (centres undefined) were 1.59%, 2.39% and 2.25%.
The matching figures for `CCCCCCCCn1ccc(=N)cc1`: 4.46%, 3.06% and 0.3%.

For orientation: inhibition means the relative decrease from the control value, in per cent.
